Experimental data published in the supplement of paper PMC3334620.
Over roughly 33,000 sequences, “E-score (-0.5 to 0.5)” has its median near -0.0034; the highest 2% begin near 0.25. The list comes from a sample in which the highest values are over-represented; it also holds similar and randomly drawn sequences.

What follows are sequences tested against T1, Yap3 (UniProt P38749) (assay: PBM E-score (8-mer binding enrichment) (E-score (-0.5 to 0.5)); higher = stronger / more preferred TF binding). Details: protein concentration: 100 nM; construct: GST-full length.
T1 sequence: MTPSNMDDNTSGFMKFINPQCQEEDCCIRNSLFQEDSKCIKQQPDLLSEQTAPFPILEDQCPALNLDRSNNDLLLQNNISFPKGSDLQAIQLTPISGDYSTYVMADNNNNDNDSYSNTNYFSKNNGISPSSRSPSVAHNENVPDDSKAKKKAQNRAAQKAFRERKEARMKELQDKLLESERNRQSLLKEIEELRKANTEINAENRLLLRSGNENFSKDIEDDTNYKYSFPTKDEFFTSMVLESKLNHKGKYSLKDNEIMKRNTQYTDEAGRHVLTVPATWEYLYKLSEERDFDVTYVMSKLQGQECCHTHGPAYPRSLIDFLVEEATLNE
How it was run: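 Using PURExpress in vitro transcription/translation, GST-tagged yeast transcription factors were made in full-length or DNA-binding-domain form. These were applied at about 100-200 nM to double-stranded universal all-10-mer Agilent arrays, and bound protein was detected with fluorescent anti-GST. Scans were normalised with masliner before the Universal PBM Analysis Suite assigned E-scores to ungapped eight-base words pooled with their reverse complements.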

In order of falling “PBM E-score” value:
1. ACATAATA  0.353
2. AATAATAT  0.337
3. CATTATTA  0.334
4. AATAATGG  0.329
5. AATTATTA  0.311
6. AATAATCT  0.31
7. AAAATGGA  0.309
8. AATAATAA  0.308
9. CGAATCGA  0.301
10. AATAATAC  0.296
11. ACATAATC  0.293
12. GTAATGGA  0.288
13. ATAAAGTA  0.286
14. ACATAACA  0.285
15. GCATAATA  0.283
16. TATTATAA  0.281
17. AATATGAA  0.279
18. AATATGAT  0.279
19. TGCAATAA  0.272
20. ATAAAGTG  0.271
21. AATAAGAA  0.269
22. AAGTATAC  0.266
23. AAAATGAT  0.265
24. AATTATAC  0.26
25. AATTATTC  0.256
26. GTAAAGTA  0.251
27. AAGTATAA  0.249
28. GATTATAA  0.244
29. TACTAAGA  0.242
30. AATTATAG  0.234
31. AATAATGT  0.233
32. AATTATAA  0.224
33. AATATGAC  0.223
34. GATATGAA  0.214
35. CCATAATA  0.214
36. ACATAATG  0.211
37. AAAATGAA  0.208
38. TATATGAA  0.203
39. GATTATTA  0.198
40. AATAAGAG  0.195
41. AATTATTG  0.195
42. ACATAACT  0.192
43. CGCAATAA  0.191
44. ATAATGGA  0.188
45. CATTATTC  0.185
46. ACATAAGA  0.185
47. AGTTATTA  0.184
48. GATAATAC  0.182
49. GCATAACA  0.157
50. CCATAATC  0.144
51. TATAATGA  0.136
52. AAGTATAT  0.135
53. ATAAAGTC  0.133
54. CATATGAA  0.132
55. AAAATGAC  0.13
56. CAGACAAA  0.126
57. AACTATTC  0.125
58. CGCTAACA  0.118
59. GGCAATAA  0.114
60. AATAATCC  0.109
61. AATAATCG  0.107
62. CATAATAA  0.105
63. AGGACACA  0.0983
64. ACATAACC  0.0973
65. GATGAGAA  0.0962
66. AGTTATTC  0.096
67. ACTTATGC  0.0843
68. AATAAGAT  0.075
69. AAGAATAT  0.0717
70. AATGCAGT  0.0696
71. AATATGAG  0.0655
72. ACAAAGTG  0.0611
73. GCATAAGA  0.0573
74. AGAATCGA  0.0567
75. TATGCAGA  0.0525
76. CCTATTGA  0.0457
77. CATTATAA  0.0345
78. CATCCTTA  -0.00117
79. CCGCATGC  -0.00346
80. CTAATGGA  -0.0109
81. AGCTCAGG  -0.0122
82. ATGTGGAC  -0.0215
83. CTAAAGTA  -0.0221
84. CATAATGG  -0.033
85. CAAGGGTC  -0.0382
86. CGCTCACC  -0.0419
87. GAACCCTA  -0.054
88. AAAATGGG  -0.0559
89. CGATGGAC  -0.0566
90. ACCAGGTC  -0.0571
91. GGAATCGA  -0.059
92. GGACTGTA  -0.0642
93. CAGCTGCC  -0.0739
94. ATACTTCG  -0.0772
95. AACCATCC  -0.0788
96. CAAATGGA  -0.0854
97. CGGCGATC  -0.086
98. AATGCTCT  -0.0877
99. GGTGCGGA  -0.0917
100. CCCAGTTC  -0.0993
101. AAGAATCC  -0.111
102. ACCTCCTC  -0.145
103. ACCGCTGG  -0.16
104. GACGGGGA  -0.164
105. AGTGCGGC  -0.165
106. ACCTCTCT  -0.175
107. GGGTAGAC  -0.216
108. CCAGTCTC  -0.22
109. GCCCAGCA  -0.301
110. GAGGGGCC  -0.323
111. CAGCCCCC  -0.384
